Inconclusive results are not listed. Activity calls are given as the source filed them. Unless noted, the call rests on the fitted dose curve; in most records, active means well fitted curve in the direction sought with a large enough effect in the repeat runs; inconclusive means weak or mixed curves; inactive means no such curve, though single readings can be large; an effect the other way counts as inactive or inconclusive.
What was measured:
[1] = qHTS RealTime-Glo MT Cell Viability Assay in HEK293 cells - 0 hour (AID 1224880); further: top concentration of the series differs between compounds; nearly all actives have a fitted effect of over 45% in size
Outline: (§1)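 Viable HEK293 cells reduce a cell-permeant prosubstrate; the product diffuses out and is consumed by NanoLuc in the medium to give light. Compounds went in after a 5 h incubation and plates were read over the treatment course.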

[2] = A CellTox Green Cytotoxicity Assay to monitor cytotoxicity in HEK293 cells - 32 hour (AID 1224881); further: nearly all actives have a fitted effect of over 40% in size
Outline: (§2)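 Fluorescence intensity, read at 0, 8, 16, 24, 32 and 40 h of compound treatment, reflected dye binding to DNA of dead HEK293 cells; compounds (23 nL, DMSO) were added 5 h after plating cells with reagent.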

[3] = A CellTox Green Cytotoxicity Assay to monitor cytotoxicity in HepG2 cells - 0 hour (AID 1224882); further: nearly all actives have a fitted effect of over 35% in size
Outline: (§3)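 Using 1536-well format, dye-containing HepG2 suspension was seeded, allowed 5 h at 37 C/5% CO2, dosed by pintool with compounds, positive and negative controls, and imaged for fluorescence across 40 h.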

[4] = A CellTox Green Cytotoxicity Assay to monitor cytotoxicity in HepG2 cells - 32 hour (AID 1224883); further: nearly all actives have a fitted effect of over 50% in size
Outline: as §3

[5] = A CellTox Green Cytotoxicity Assay to monitor cytotoxicity in HEK293 cells - 8 hour (AID 1224884); further: nearly all actives have a fitted effect of over 35% in size
Outline: as §2

[6] = qHTS RealTime-Glo MT Cell Viability Assay in HEK293 cells - 24 hour (AID 1224886); further: top concentration of the series differs between compounds; nearly all actives have a fitted effect of over 50% in size
Outline: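 Cells + reagent dispensed (600 cells/well, HEK293) → 5 h at 37 C/5% CO2 → 23 nL compound in DMSO pinned → 40 h at 37 C → luminescence read at 0, 8, 16, 24, 32, 40 h.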

[7] = qHTS RealTime-Glo MT Cell Viability Assay in HEK293 cells - 8 hour (AID 1224887); further: top concentration of the series differs between compounds; nearly all actives have a fitted effect of over 50% in size
Outline: as §1

[8] = A CellTox Green Cytotoxicity Assay to monitor cytotoxicity in HEK293 cells - 16 hour (AID 1224888); further: nearly all actives have a fitted effect of over 35% in size
Outline: as §2

[9] = qHTS RealTime-Glo MT Cell Viability Assay in HepG2 cells - 0 hour (AID 1224889); further: nearly all actives have a fitted effect of over 50% in size
Outline: (§4)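 Real-time, nonlytic viability: 600 HepG2 cells/well mixed with NanoLuc enzyme plus prosubstrate; 5 h settle, compound (DMSO) added by pintool; luminescence monitored over 40 h at 37 C.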

[10] = A CellTox Green Cytotoxicity Assay to monitor cytotoxicity in HepG2 cells - 8 hour (AID 1224890); further: nearly all actives have a fitted effect of over 45% in size
Outline: as §3

[11] = qHTS assay to identify small molecule antagonists of the estrogen receptor alpha (ER-alpha) signaling pathway using the BG1 cell line in the presence of 0.1 nM 17-beta-estradiol - cell viability counter screen (AID 1259241); further: nearly all actives have a fitted effect of over 40% in size
Outline: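 In this screen, hormone-deprived VM7Luc4E2 cells were seeded at 4,000 per well, dosed with compound and 0.1 nM estradiol final, and incubated 22 hr at 37C and 5% CO2; fluorogenic live-cell protease signal reported viability.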

[12] = qHTS assay to identify small molecule antagonists of the androgen receptor (AR) signaling pathway using the MDA cell line in the presence of 0.5 nM R1881 - cell viability counter screen (AID 1259242); further: nearly all actives have a fitted effect of over 45% in size
Outline: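 Viability of MDA-kb2 cells was multiplexed with the luciferase AR readout; after 16 hr with compounds and R1881 at 0.5 nM final, CellTiter-Fluor fluorescence was recorded.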

[13] = qHTS assay to identify small molecule HDAC inhibitors (AID 1259364);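 further: wild-type HCT-116 cells with endogenous class I/II HDAC activity; top concentration of the series differs between compounds; nearly all actives have a fitted effect of over 45% in size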
Outline: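 Read-out: luminescence of HDAC-Glo I/II reagent, 30 min RT, reflecting class I/II deacetylase activity in whole HCT-116 cells pre-exposed 2 h to DMSO-dissolved compounds.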

[14] = qHTS assay to identify small molecule HDAC inhibitors - cell viability counter screen (AID 1259365)
Outline: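 Measured quantity is CellTiter-Glo luminescence from wild-type HCT-116 cells after compound incubation of 2hr at 37C, 5% CO2; reagent developed 30min at room temperature.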

[15] = qHTS assay to identify small molecule agonists of the sonic hedgehog signaling (Shh) pathway - cell viability counter screen (AID 1259366); further: nearly all actives have a fitted effect of over 50% in size
Outline: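 In quantitative high-throughput format, 3T3 Gli1-Luc cells were exposed to compounds for 24hr and multiplexed for viability using CellTiter-Fluor, incubated 1hr at 37C before the fluorescence read.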

[16] = qHTS assay to identify small molecule antagonists of the sonic hedgehog signaling (Shh) pathway - cell viability counter screen (AID 1259367); further: nearly all actives have a fitted effect of over 55% in size
Outline: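 NIH/3T3-derived Gli1-Luc reporter cells (2,000 per well) rested 4 hr at 37 C, then received DMSO compounds plus conditioned medium. After 23 hr of treatment, CellTiter-Fluor was added for 1 hr at 37C and fluorescence read.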

[17] = qHTS RealTime-Glo MT Cell Viability Assay in HepG2 cells - 16 hour (AID 1224885); further: nearly all actives have a fitted effect of over 50% in size
Outline: as §4

[18] = biological target: Estrogen receptor (Homo sapiens) (UniProt P03372); assay: qHTS assay to identify small molecule antagonists of the estrogen receptor alpha (ER-alpha) signaling pathway using the BG1 cell line in the presence of 0.1 nM 17-beta-estradiol (AID 1259244); further: nearly all actives have a fitted effect of over 50% in size
Sequence of Estrogen receptor (Homo sapiens) (P03372 whole entry, looked up): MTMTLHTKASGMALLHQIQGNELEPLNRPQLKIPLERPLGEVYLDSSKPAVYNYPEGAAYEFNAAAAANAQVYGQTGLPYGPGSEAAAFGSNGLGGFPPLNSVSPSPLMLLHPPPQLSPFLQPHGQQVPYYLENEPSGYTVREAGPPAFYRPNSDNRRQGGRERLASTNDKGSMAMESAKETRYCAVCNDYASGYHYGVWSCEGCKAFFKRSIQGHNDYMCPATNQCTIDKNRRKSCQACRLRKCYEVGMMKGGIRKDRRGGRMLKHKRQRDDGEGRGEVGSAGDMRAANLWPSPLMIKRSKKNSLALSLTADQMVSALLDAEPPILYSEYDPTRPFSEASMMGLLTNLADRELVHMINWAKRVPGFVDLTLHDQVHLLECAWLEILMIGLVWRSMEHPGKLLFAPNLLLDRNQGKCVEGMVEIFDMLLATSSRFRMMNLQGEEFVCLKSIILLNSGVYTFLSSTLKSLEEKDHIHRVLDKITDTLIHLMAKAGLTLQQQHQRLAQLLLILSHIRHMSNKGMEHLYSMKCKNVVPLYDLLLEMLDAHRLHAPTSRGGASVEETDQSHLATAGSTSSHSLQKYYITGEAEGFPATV
Outline: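 Estradiol at 0.1 nM (final) stimulates the endogenous ER-alpha of VM7Luc4E2 cells carrying an ERE-driven luciferase; compounds are co-incubated 22 h at 37C and luciferase output quantified by luminescence.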

[19] = qHTS assay to identify small molecule phospholipidosis (PLD) inducers (AID 1259344; active means well fitted curve in the direction sought with a large enough effect; an effect the other way counts as inactive or inconclusive)
Outline: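 HepG2 cells on collagen I, attached 4 h at 37 C, were co-treated with compound and LipidTOX Red dye for 24 h at 37 C, then fixed with paraformaldehyde plus Hoechst 33342 and imaged by high-content microscopy for phospholipid accumulation.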

[20] = biological target: Androgen receptor (Homo sapiens) (UniProt P10275); assay: qHTS assay to identify small molecule antagonists of the androgen receptor (AR) signaling pathway using the MDA cell line in the presence of 0.5 nM R1881 (AID 1259243); further: nearly all actives have a fitted effect of over 50% in size
Sequence of Androgen receptor (Homo sapiens) (P10275 whole entry, looked up): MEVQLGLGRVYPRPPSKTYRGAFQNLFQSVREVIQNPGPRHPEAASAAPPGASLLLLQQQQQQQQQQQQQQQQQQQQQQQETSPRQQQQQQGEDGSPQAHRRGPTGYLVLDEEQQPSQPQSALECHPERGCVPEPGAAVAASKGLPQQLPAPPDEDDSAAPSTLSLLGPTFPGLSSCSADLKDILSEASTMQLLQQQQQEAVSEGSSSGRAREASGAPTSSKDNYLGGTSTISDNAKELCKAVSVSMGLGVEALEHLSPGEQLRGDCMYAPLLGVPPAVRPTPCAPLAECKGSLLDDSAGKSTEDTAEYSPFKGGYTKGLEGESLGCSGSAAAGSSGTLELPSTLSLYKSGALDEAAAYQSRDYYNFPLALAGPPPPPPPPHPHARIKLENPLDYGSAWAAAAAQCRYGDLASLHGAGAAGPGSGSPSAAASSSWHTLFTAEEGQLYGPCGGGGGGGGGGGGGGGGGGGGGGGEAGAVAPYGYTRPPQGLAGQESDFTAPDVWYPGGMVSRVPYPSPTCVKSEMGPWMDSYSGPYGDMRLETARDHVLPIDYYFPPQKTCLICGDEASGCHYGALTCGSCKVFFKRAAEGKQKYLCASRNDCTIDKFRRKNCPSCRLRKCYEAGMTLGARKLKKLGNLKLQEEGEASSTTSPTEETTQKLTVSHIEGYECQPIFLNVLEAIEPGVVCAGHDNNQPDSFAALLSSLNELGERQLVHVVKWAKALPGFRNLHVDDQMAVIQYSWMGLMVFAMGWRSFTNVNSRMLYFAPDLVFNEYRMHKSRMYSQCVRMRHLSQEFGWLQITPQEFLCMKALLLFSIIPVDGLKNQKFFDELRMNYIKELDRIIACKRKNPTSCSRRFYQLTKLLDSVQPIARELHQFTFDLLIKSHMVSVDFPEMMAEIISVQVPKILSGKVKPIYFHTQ
Outline: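 Reporter cells cultured without CO2 receive test chemicals, then 0.5 nM R1881 final; after 16 hr at 37C, ONE-Glo is added and light output recorded.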
On the % scale 0 is the no-effect control and ±100 the full control effect.

Cc1ccc(N)cc1[N+](=O)[O-]
inactive: outcome [1] | Potency [2] | Potency [3] | Potency [4] | Potency [5] | Potency [6] | Potency [7] | Potency [8] | Potency [9] | Potency [10] | outcome [11] | outcome [12] | Potency [13] | outcome [14] | Potency [15] | outcome [16]

NCCN1CCNC1=O
inactive: outcome [1] | Potency [2] | Potency [3] | Potency [4] | Potency [5] | outcome [17] | Potency [6] | Potency [8] | Potency [9] | Potency [10] | outcome [11] | outcome [12] | outcome [18] | Potency [13] | outcome [16]

NS(=O)(=O)c1cc2c(cc1Cl)NC(CSCc1ccccc1)=NS2(=O)=O
inactive: outcome [1] | Potency [2] | Potency [3] | Potency [4] | Potency [5] | Potency [6] | Potency [8] | Potency [9] | Potency [10] | outcome [11] | outcome [12] | outcome [18] | Potency [19] | Potency [13] | outcome [14] | Potency [15] | outcome [16]

CCCCCCC(CCCCCCCCCCC(=O)OCC(COC(C)=O)OC(C)=O)OC(C)=O (stereo unspecified)
inactive: outcome [1] | Potency [2] | Potency [3] | Potency [4] | Potency [5] | Potency [6] | Potency [7] | Potency [8] | Potency [9] | Potency [10] | outcome [11] | outcome [12] | outcome [18] | Potency [15] | outcome [16]

COCc1ccc(COC)cc1
inactive: outcome [1] | Potency [2] | Potency [3] | Potency [4] | Potency [5] | Potency [6] | Potency [7] | Potency [8] | Potency [9] | Potency [10] | outcome [11] | outcome [12] | outcome [18] | Potency [13] | outcome [14] | Potency [15] | outcome [16]

CN(C)CCn1nnnc1SCC1=C(C(=O)O)N2C(=O)[C@@H](NC(=O)Cc3csc(N)n3)[C@H]2SC1
inactive: outcome [1] | Potency [2] | Potency [3] | Potency [4] | Potency [5] | Potency [6] | Potency [8] | Potency [9] | Potency [10] | outcome [11] | outcome [12] | Potency [20] | Potency [19] | Potency [15] | outcome [16]

CCC(C)(C)C1CCC(OC)CC1 (stereo unspecified)
inactive: outcome [1] | Potency [2] | Potency [3] | Potency [4] | Potency [5] | outcome [17] | Potency [8] | Potency [9] | Potency [10] | outcome [11] | outcome [12] | outcome [18] | Potency [13] | outcome [14] | Potency [15] | outcome [16]

CCCCCCCCCCC1CO1 (stereo unspecified)
inactive: outcome [1] | Potency [2] | Potency [3] | Potency [4] | Potency [5] | outcome [17] | Potency [6] | Potency [8] | Potency [9] | Potency [10] | outcome [11] | outcome [12] | Potency [13] | outcome [14] | Potency [15] | outcome [16]

C=CCSCC1Nc2cc(Cl)c(S(N)(=O)=O)cc2S(=O)(=O)N1 (stereo unspecified)
inactive: outcome [1] | Potency [2] | Potency [3] | Potency [4] | Potency [5] | Potency [6] | Potency [7] | Potency [8] | Potency [9] | Potency [10] | outcome [11] | outcome [12] | Potency [19] | outcome [14] | Potency [15] | outcome [16]

C=C(C)C(=O)OCCCCCCCCCCCCCCCCCC
inactive: activity change, negative = cytotoxicity [1] 4.5% [at 15.8 µM] | cytotoxicity increase [2] 3.44% [at 15.8 µM] | cytotoxicity [3] 0.514% [at 15.8 µM] | cytotoxicity increase [4] -0.434% [at 15.8 µM] | cytotoxicity increase [5] -3.54% [at 15.8 µM] | activity change, negative = cytotoxicity [6] 11.4% [at 15.8 µM] | activity change, negative = cytotoxicity [7] 4.13% [at 15.8 µM] | activity change [8] 0.239% [at 15.8 µM, hits give high values] | activity change, negative = cytotoxicity [9] -1.29% [at 15.8 µM] | cytotoxicity increase [10] 0.0012% [at 15.8 µM] | activity change, negative = cytotoxicity [11] 10.5% [at 19 µM] | viability change, negative = cytotoxic [12] 1.71% [at 19 µM] | activity change, negative = inhibition [18] 9.23% [at 19 µM] | activity change, negative = inhibition [13] 1.5% [at 19 µM] | activity change, negative = cytotoxicity [14] 3.83% [at 19 µM] | viability change, negative = cytotoxic [15] -3.3% [at 19 µM] | viability change, negative = cytotoxic [16] -2.33% [at 19 µM]

CCCCNc1ccccc1
inactive: outcome [1] | Potency [2] | Potency [3] | Potency [4] | Potency [5] | Potency [6] | Potency [7] | Potency [8] | Potency [9] | Potency [10] | outcome [11] | outcome [12] | Potency [20] | outcome [18] | outcome [14] | Potency [15] | outcome [16]

C=C(C)C(=O)NCCC[N+](C)(C)C
inactive: outcome [1] | Potency [2] | Potency [3] | Potency [4] | Potency [5] | Potency [6] | Potency [7] | Potency [8] | Potency [9] | Potency [10] | outcome [11] | outcome [12] | outcome [18] | Potency [13] | outcome [16]

CC1=CC(=O)CCC1
inactive: outcome [1] | Potency [2] | Potency [3] | Potency [4] | Potency [5] | outcome [17] | Potency [6] | Potency [8] | Potency [9] | Potency [10] | outcome [11] | outcome [12] | Potency [13] | outcome [14] | Potency [15] | outcome [16]

OCC(O)[C@@H](O)[C@H](O)[C@H](O)CO[C@H]1O[C@H](CO)[C@@H](O)[C@H](O)[C@H]1O (stereo partly specified)
inactive: outcome [1] | Potency [2] | Potency [3] | Potency [4] | Potency [5] | Potency [6] | Potency [7] | Potency [8] | Potency [9] | Potency [10] | outcome [11] | outcome [12] | Potency [13] | outcome [14] | Potency [15] | outcome [16]

O=C(O)CCNC(=O)c1ccc(N=Nc2ccc(O)c(C(=O)O)c2)cc1
inactive: outcome [1] | Potency [2] | Potency [3] | Potency [4] | Potency [5] | outcome [17] | Potency [6] | Potency [8] | Potency [9] | Potency [10] | outcome [12] | outcome [18] | Potency [19] | Potency [13] | outcome [14] | outcome [16]

COc1cccc(OC)c1
inactive: outcome [1] | Potency [2] | Potency [3] | Potency [4] | Potency [5] | Potency [6] | Potency [7] | Potency [8] | Potency [9] | Potency [10] | outcome [11] | outcome [12] | Potency [13] | outcome [14] | Potency [15] | outcome [16]

Reference: PubChem BioAssay (Tox21)
